# Among all 400,000 compounds or so, about 2,100 (0.53%) were called active. Another 14% or so got no clear call; they are omitted. How the calls were made is not given here. The entries come from a sample that favours actives as a whole.
# Biological target: Ataxin-2 (Homo sapiens) (UniProt Q99700)
# Assay: qHTS for Inhibitors of ATXN expression.
# Type: functional
# Ataxin-2 (Homo sapiens), sequence (Q99700 whole entry): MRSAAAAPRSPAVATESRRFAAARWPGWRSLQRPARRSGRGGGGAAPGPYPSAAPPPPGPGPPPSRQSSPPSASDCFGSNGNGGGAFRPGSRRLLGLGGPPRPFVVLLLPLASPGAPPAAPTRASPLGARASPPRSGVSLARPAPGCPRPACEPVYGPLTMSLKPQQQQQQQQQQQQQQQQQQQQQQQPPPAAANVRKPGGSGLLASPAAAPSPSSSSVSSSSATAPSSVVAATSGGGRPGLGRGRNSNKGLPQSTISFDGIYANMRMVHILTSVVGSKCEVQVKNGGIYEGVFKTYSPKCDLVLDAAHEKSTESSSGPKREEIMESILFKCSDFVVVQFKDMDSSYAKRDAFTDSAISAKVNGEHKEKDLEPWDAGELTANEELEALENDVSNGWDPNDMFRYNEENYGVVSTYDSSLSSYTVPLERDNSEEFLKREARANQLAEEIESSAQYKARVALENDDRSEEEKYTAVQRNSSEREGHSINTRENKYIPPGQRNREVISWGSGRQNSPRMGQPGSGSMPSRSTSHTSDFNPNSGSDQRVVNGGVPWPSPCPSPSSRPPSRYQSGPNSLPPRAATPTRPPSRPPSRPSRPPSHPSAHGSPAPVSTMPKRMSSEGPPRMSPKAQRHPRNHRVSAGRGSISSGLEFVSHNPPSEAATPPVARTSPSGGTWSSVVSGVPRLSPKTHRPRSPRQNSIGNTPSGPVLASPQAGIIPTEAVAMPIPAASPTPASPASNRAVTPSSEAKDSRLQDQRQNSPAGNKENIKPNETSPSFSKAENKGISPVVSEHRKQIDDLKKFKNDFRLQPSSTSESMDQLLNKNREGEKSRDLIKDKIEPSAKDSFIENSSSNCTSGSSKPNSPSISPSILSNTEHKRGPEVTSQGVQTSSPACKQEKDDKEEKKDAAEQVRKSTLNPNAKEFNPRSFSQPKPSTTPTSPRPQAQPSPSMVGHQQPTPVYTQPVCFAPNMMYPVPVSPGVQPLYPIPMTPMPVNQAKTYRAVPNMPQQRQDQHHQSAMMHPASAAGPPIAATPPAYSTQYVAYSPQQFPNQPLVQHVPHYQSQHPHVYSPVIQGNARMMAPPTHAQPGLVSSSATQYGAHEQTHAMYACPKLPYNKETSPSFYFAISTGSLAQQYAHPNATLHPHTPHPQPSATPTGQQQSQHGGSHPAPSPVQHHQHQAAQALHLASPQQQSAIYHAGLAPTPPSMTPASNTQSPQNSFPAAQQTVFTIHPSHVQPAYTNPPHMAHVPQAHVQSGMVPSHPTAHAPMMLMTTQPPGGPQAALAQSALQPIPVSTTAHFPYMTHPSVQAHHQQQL
row,Compound,Potency
1,COc1ccc(C(=O)/C(=C\c2ccco2)N2C=CC=CC2=C(C#N)C#N)cc1,1.78 µM (active)
2,O=c1oc2cc(O)ccc2c2ccccc12,inactive
3,COc1ccc(-c2nc(CSCC(=O)N3CCN(c4cccc(C)c4)C(C)C3)c(C)o2)cc1OC (stereo not drawn),18.9 µM (active)
4,COc1ccc(C2c3ccc4ccccc4c3Oc3ncn(CCN4CCOCC4)c(=N)c32)cc1 (stereo not drawn),14.1 µM (active)
5,COc1cccc2c1C(=O)c1c(O)c3c(c(O)c1C2=O)CC(O)(C(C)=NNC(=O)c1ccc(Cl)c(Cl)c1)CC3OC1CC(N)C(O)C(C)O1 (stereo not drawn),2.67 µM (active)
6,CN1CCc2ccc(NC(=O)c3ccc(C(F)(F)F)cc3)cc2C1,inactive
7,Nc1cccc2c1C(=O)N(Cc1nnc(-c3ccccc3Br)o1)C2=O,inactive
8,Cc1ccc(S(=O)(=O)N(C)CC(=O)NCC(c2ccc(F)cc2)N2CCOCC2)cc1 (stereo not drawn),inactive
9,CCCCCCn1c(=O)n2n(c1=O)[C@@H]1CN(S(=O)(=O)c3ccc(C)cc3)C[C@]1(O)[C@@H](OC(=O)NCc1ccccc1F)C2,35.5 µM (active)
10,CCN(C(=O)COC(=O)/C=C/c1ccc2c(c1)OCO2)c1c(N)n(Cc2ccccc2)c(=O)[nH]c1=O,inactive
11,CCCN(CCC)S(=O)(=O)c1ccc(C(=O)OCCN2C(=O)c3cccc4c(N5CCOCC5)ccc(c34)C2=O)cc1,inactive
12,CC(C)Cc1ccc(C(C)CC2=CCC(CN(C)C)C2=O)cc1 (stereo not drawn),22.4 µM (active)
13,O=C(NCc1ccco1)c1cccc2c1C(=O)c1ccc(N3CCC(Cc4ccccc4)CC3)cc1S2(=O)=O,inactive
14,Cc1c(CC(=O)NCC(=O)N[C@H](Cc2ccccc2)C(=O)O)c(=O)oc2cc(O)ccc12,inactive
15,CCCc1ccc(C(=O)NNc2cc(Cl)ccc2Cl)cc1,inactive
16,COc1ccc(/C=C/C(=O)c2ccc3ccccc3c2O)cc1CN1CCOCC1,inactive
17,O=C(O)c1ccc(N2C(=O)CC(SC(=NCc3ccc4c(c3)OCO4)Nc3ccc(F)cc3)C2=O)cc1 (stereo not drawn),inactive
18,CCCc1cc(=O)oc2c(CN3CCCC3)c(O)c(Cl)cc12,inactive
19,Oc1ccccc1C1=NN(c2ccccc2)C(c2ccccc2)C1 (stereo not drawn),inactive
20,CCn1c2ccccc2c2cc(CN3CCOc4ccc(C(O)c5cccnc5)cc4C3)ccc21 (stereo not drawn),31.6 µM (active)
21,Cc1ccc(-c2csc3ncnc(Sc4nnc(CN5CCCCCC5=O)o4)c23)cc1,39.8 µM (active)
22,CC(=O)c1ccc(OCC(=O)OC(C)C(=O)NC2CCCCC2)cc1 (stereo not drawn),inactive
23,O=C(Cn1ncc(Cl)c(Cl)c1=O)Nc1ccc2c(c1)OCO2,35.5 µM (active)
24,Cc1[nH]n(-c2ccccc2)c(=O)c1N=Nc1nccs1,39.8 µM (active)
25,Cc1ccc(C(=O)NNC(=O)c2cc3ccccc3cc2O)cc1,inactive
26,CCOC(=O)c1cc2c(=O)n3ccccc3nc2n(CCOC)/c1=N/C(=O)c1c(-c2c(F)cccc2Cl)noc1C,inactive

row,Compound,Potency
1,CNC(=O)Nc1cc(C(F)(F)F)cc(C(F)(F)F)c1,inactive
2,COc1ccc2ccc3cccc[n+]3c2c1,inactive
3,CCCCn1/c(=N\C(=O)c2ccco2)c(C(=O)OCC)cc2c(=O)n3cccc(C)c3nc21,inactive
4,COc1cc2c(cc1OC)C(c1ccccc1Cl)N(C)CC2 (stereo not drawn),inactive
5,COc1ccc(/C=c2\s/c(=C/C(=O)c3ccc(C)cc3)[nH]c2=O)c(OC)c1,inactive
6,Cc1ccc(-c2cc(-c3ccco3)c(C#N)c(O)n2)cc1,inactive
7,Cc1cccc(NC(=O)C(C)Oc2ccc(C)nc2[N+](=O)[O-])c1 (stereo not drawn),inactive
8,CN(Cc1ccccc1)S(=O)(=O)c1csc(C(N)=O)c1,inactive
9,Nc1c(C(=O)Nc2cccc(Cl)c2Cl)sc2nc(-c3cccnc3)ccc12,inactive
10,Cc1cc2cc3c(=O)[nH]c(=O)nc-3n(CC(O)C(O)C(O)CO)c2cc1C (stereo not drawn),inactive
11,COc1ccc(-c2nnc(-c3ccc(F)cc3)o2)cc1,inactive
12,Cc1ccc(-c2nnc(Nc3cccc(O)c3)c3ccccc23)cc1S(=O)(=O)NCC1CCCO1 (stereo not drawn),39.8 µM (active)
13,CC(C)Cn1c(N)c(C(=O)NCCN2CCOCC2)c2nc3ccccc3nc21,inactive
14,COc1ccc(C2C=C(c3ccccc3)Nc3nc(NS(=O)(=O)c4ccccc4)nn32)cc1 (stereo not drawn),inactive
15,COc1ccc(CCC(C)NCc2ccc(F)cc2)cc1 (stereo not drawn),inactive
16,CN1C/C(=C/c2ccccc2[N+](=O)[O-])C(=O)/C(=C\c2ccccc2[N+](=O)[O-])C1,2.99 µM (active)
17,O=c1ccc2cc(O)c(O)cc2o1,inactive
18,Cc1cc(C)c2cc3c(N)c(C(=O)N4CCc5ccccc5C4)sc3nc2c1,inactive
19,O=C(CSc1nc(C2CCCCC2)nc2ccccc12)NCc1ccc2c(c1)OCO2,inactive
20,CCCCN(C)C1=CC2=CC(=C(C#N)C#N)CCC2CC1 (stereo not drawn),inactive
21,Cc1cccn2c(=O)c3cc(C(=O)N4CCCCC4)sc3nc12,inactive
22,O=C(c1ccccc1)c1ccc(OCC(O)CNCc2ccc(F)cc2)cc1 (stereo not drawn),inactive
23,NNc1nc2cccnc2n(CCNc2ncc(C(F)(F)F)cc2Cl)c1=O,inactive
24,O=C(Nc1nc2ccccc2s1)c1cc2c(s1)-c1ccccc1OC2,inactive
25,O=C(NCCC1=CCCCC1)c1coc(=O)c(Br)c1,31.6 µM (active)
26,CC1CC(C)(C)N=C(S)N1CCC(=O)N1CCN(c2ccccc2)CC1 (stereo not drawn),inactive

row,Compound,Potency
1,COc1ccc(NCC(=O)n2c(C)c(C)c3ccccc32)cc1,inactive
2,CCCN(CCC)Cc1c(C(=O)N/N=C/C(C)=C\c2ccco2)nnn1-c1nonc1N,25.1 µM (active)
3,Cc1cccc(C)c1Nc1sc(C(=O)c2ccccc2)c(N)c1C(=O)Nc1ccc(F)cc1,28.2 µM (active)
4,CCN(CC)S(=O)(=O)c1ccc(NC(=O)c2ccc3c(=O)n4c(nc3c2)CCCCC4)cc1,11.2 µM (active)
5,Cc1nc2nc(-c3ccc(F)cc3)cn2nc1C,inactive
6,CCN(CC)c1ccc2cc(S(=O)(=O)c3ccc(Cl)cc3)c(=O)oc2c1,inactive
7,Cc1cc2c(cc1C)NC(CC(=O)Nc1ccccc1SC(F)(F)F)C(=O)N2 (stereo not drawn),inactive
8,COc1ccc(C(=O)COC(=O)/C=C/c2ccco2)cc1F,inactive
9,CN(C)c1ccc(/C=c2\c3cc([N+](=O)[O-])ccc3n3c2cc(-c2ccccc2)[n+]3C)cc1,31.6 µM (active)
10,Cn1cc(C(=O)N/N=C/C(Br)=C/c2ccccc2)ccc1=O,15.8 µM (active)
11,C[C@@H]1CN([C@H](C)CO)C(=O)c2cccc(NC(=O)Nc3ccc(F)cc3)c2O[C@H]1CN(C)C(=O)Nc1ccc(C(F)(F)F)cc1,28.2 µM (active)
12,CN(C)c1cccc(C(=O)OCc2cc(=O)oc3cc(O)ccc23)c1,inactive
13,O=C(OCCOc1cccc(Cl)c1)c1ccc2ncsc2c1,inactive
14,Cc1nc2scc(-c3ccccc3)c2c(=O)n1N=C1C=CC(=O)C=C1,inactive
15,CC(=O)Nc1ccc(NC(=O)/C=C/c2ccc3c(c2)OCO3)cc1,inactive
16,COc1ccc(CN(C)CC(=O)Nc2ccc(SC(F)F)cc2)cc1OC,inactive
17,Cc1c(CCC(=O)NCCCN2CCCC2=O)c(=O)oc2c(C)c(O)ccc12,inactive
18,Cc1cccn2cc(-c3cc4ccccc4oc3=O)nc12,inactive
19,COc1ccccc1NC(=O)CCC(=O)OC(C)C(=O)c1ccccc1 (stereo not drawn),inactive
20,CN=c1sc2c(n1C)C(=O)c1ccccc1C2=O,39.8 µM (active)
21,Cc1ccc(/C=N/N2C(=O)c3ccccc3NC2c2ccc(C)cc2)cc1 (stereo not drawn),inactive
22,COC(=O)C1=C(C)NC(=O)NC1c1ccc(N2CCC(c3ccccc3)=N2)cc1 (stereo not drawn),inactive
23,CCOC(=O)c1cc2c(=O)n3ccccc3nc2n(Cc2ccco2)/c1=N/C(=O)c1ccc(OC)cc1,inactive
24,Cn1c(-c2c(N)n(CCCc3ccccc3)c3nc4ccccc4nc23)nc2ccccc21,inactive
25,CCOC(=O)c1c(C)[nH]c(C(=O)N(C)CC(=O)Nc2ccc(OCC)c(OCC)c2)c1C,inactive
26,NC(=O)c1sc2nnc(-c3ccccc3)c(-c3ccccc3)c2c1N,inactive

row,Compound,Potency
1,COc1ccc(C2=CC(c3ccc(F)cc3)n3nnnc3N2)cc1 (stereo not drawn),inactive
2,CN(C(=S)NC(=O)C12CC3CC(CC(C3)C1)C2)c1ccc(O)cc1,inactive
3,CCN(CCCNC(=O)c1cc2cc3ccc(OC)cc3nc2s1)c1cccc(C)c1,39.8 µM (active)
4,CC(C)(C)C1CCC(CN2C(Nc3ccccc3)=NC[C@@H]2Cc2ccccc2)CC1 (stereo partly drawn),25.1 µM (active)
5,Cc1cc(=O)oc2c3c(ccc12)OCN(Cc1ccc(Cl)cc1)C3,inactive
6,COc1ccc(-c2cc(C(F)(F)F)nc(S(=O)(=O)CCCC(=O)Nc3cccc(O)c3)n2)cc1OC,15 µM (active)
7,CCOC(=O)C1=C(Nc2ccccc2)S/C(=C\c2ccc(OCC(=O)O)c(OCC)c2)C1=O,inactive
8,O=C(CCl)N(c1ccccc1)C1CCS(=O)(=O)C1 (stereo not drawn),17.8 µM (active)
9,Cc1cccc(C)c1N=C(S)NCCc1ccc(O)c(O)c1,inactive
10,CCOC(=O)C1C(C(=O)NN)C1C(=O)Nc1ccccc1 (stereo not drawn),inactive
11,CSc1nnc(NC(=O)c2nc(S(=O)(=O)Cc3ccccc3)ncc2Cl)s1,28.2 µM (active)
12,CC(=O)Nc1ccc2c3c(cccc13)C(=O)N(c1ccccc1)C2=O,inactive
13,COc1ccccc1NC(=O)CN1CCN(CC(=O)Nc2ccc(Cl)c(C(F)(F)F)c2)CC1,44.7 µM (active)
14,Cc1cc(CNC(=O)c2cccc([N+](=O)[O-])c2C)c2ccccc2n1,inactive
15,CC(C)c1ccc(NC2=NN=C(c3cccs3)CS2)cc1,inactive
16,O=C(Nc1cccc(NC(=O)c2cccc([N+](=O)[O-])c2)n1)c1cccc([N+](=O)[O-])c1,inactive
17,CCCS(=O)(=O)c1ccc(COC(=O)c2cccc(NC(=O)C(C)C)c2)cc1,inactive
18,O=c1[nH][nH]c(=O)c2c(NS(=O)(=O)c3ccccc3)cccc12,inactive
19,Nc1ccc(/C=C/C(=O)c2cccs2)cc1,inactive
20,CC1=NN(c2ccccc2)C(=O)C1/C=N/c1ccc(N(C)C)cc1 (stereo not drawn),inactive
21,COc1ccc2nc(N3CCCCC3)c(C#N)cc2c1,inactive
22,COc1ccccc1N1C(=O)C2C(C(=O)c3ccccc3)=NN(c3ccc(Br)cc3)C2C1=O (stereo not drawn),inactive
23,Cc1c(C)c2cc(Cl)c(O)c(CN3CCCC(C)C3)c2oc1=O (stereo not drawn),inactive
24,O=[N+]([O-])c1ccccc1S(=O)(=O)N1CCN(Cc2ccccc2)CC1,inactive
25,FC(F)(F)c1cnc(NNC(=S)Nc2ccccc2)c(Cl)c1,inactive

# From ChEMBL document CHEMBL1201862, “PubChem BioAssay data set” (2004)
